Experiment [1] in a line: qHTS RealTime-Glo MT Cell Viability Assay in HEK293 cells - 40 hour (AID 1224874). Further: nearly all actives have a fitted effect of over 50% in size. Further: potency means the concentration at half of the fitted maximal effect. The note with it: RealTime-Glo luminescence; max response: hits give low values. Put shortly:
(§1)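 Measured as luminescence from the same continuously cultured HEK293 wells at successive time points (0, 8, 16, 24, 32, 40 h) after compound addition. Reagent present from seeding; dosing at 5 h; incubation 37 C.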
Background: qHTS replaces the single test concentration by a dilution series.

Experiment [2] can be described thus: A CellTox Green Cytotoxicity Assay to monitor cytotoxicity in HEK293 cells - 24 hour (AID 1224875). Further: nearly all actives have a fitted effect of over 45% in size. Further: potency means the concentration at half of the fitted maximal effect. Put shortly: (§2)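 Homogeneous no-lysis format: HEK293 cell suspension mixed with CellTox Green reagent, seeded, incubated 5 h at 37 C/5% CO2, then dosed by pintool with compound in DMSO.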
Experiment [3] can be described thus: A CellTox Green Cytotoxicity Assay to monitor cytotoxicity in HepG2 cells - 16 hour (AID 1224876). Further: nearly all actives have a fitted effect of over 45% in size. In outline: (§3)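 Fluorescent DNA-binding dye, 600 HepG2 cells/well, 5 h preincubation then compound in DMSO; same plates read at 0–40 h, 37 C.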
Experiment [4] is described as follows: qHTS RealTime-Glo MT Cell Viability Assay in HepG2 cells - 32 hour (AID 1224877). Further: nearly all actives have a fitted effect of over 55% in size. Further: potency means the concentration at half of the fitted maximal effect. Put shortly:
(§4)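 Luminescence read-out: viable HepG2 cells reduce a prosubstrate to a NanoLuc substrate, giving a signal proportional to live cell number. Reads taken at 0, 8, 16, 24, 32 and 40 h of compound exposure at 37 C.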

Experiment [5] can be described thus: qHTS RealTime-Glo MT Cell Viability Assay in HEK293 cells - 0 hour (AID 1224880). Further: nearly all actives have a fitted effect of over 45% in size. Further: potency means the concentration at half of the fitted maximal effect. Put shortly:
as §1

A short description of experiment [6]: A CellTox Green Cytotoxicity Assay to monitor cytotoxicity in HEK293 cells - 32 hour (AID 1224881). Further: nearly all actives have a fitted effect of over 40% in size. Further: potency means the concentration at half of the fitted maximal effect. Put shortly:
as §2

Experiment [7] can be described thus: A CellTox Green Cytotoxicity Assay to monitor cytotoxicity in HepG2 cells - 0 hour (AID 1224882). Further: nearly all actives have a fitted effect of over 35% in size. Put shortly: as §3
Experiment [8] is described as follows: A CellTox Green Cytotoxicity Assay to monitor cytotoxicity in HEK293 cells - 8 hour (AID 1224884). Further: nearly all actives have a fitted effect of over 35% in size. Further: potency means the concentration at half of the fitted maximal effect. Put shortly:
as §2

The nature of experiment [9]: qHTS RealTime-Glo MT Cell Viability Assay in HepG2 cells - 16 hour (AID 1224885). Further: nearly all actives have a fitted effect of over 50% in size. Further: potency means the concentration at half of the fitted maximal effect. Put shortly:
as §4

Experiment [10] in a line: qHTS RealTime-Glo MT Cell Viability Assay in HEK293 cells - 24 hour (AID 1224886). Further: nearly all actives have a fitted effect of over 50% in size. Further: potency means the concentration at half of the fitted maximal effect. In outline:
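Nonlytic real-time viability readout: viable cells convert prosubstrate to NanoLuc substrate, giving luminescence proportional to live cell number. HEK293, 600 cells/well, compound added after 5 h, continuous culture at 37 C.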

A short description of experiment [11]: A CellTox Green Cytotoxicity Assay to monitor cytotoxicity in HEK293 cells - 16 hour (AID 1224888). Further: nearly all actives have a fitted effect of over 35% in size. Further: potency means the concentration at half of the fitted maximal effect. Put shortly: as §2
Experiment [12] in a line: qHTS RealTime-Glo MT Cell Viability Assay in HepG2 cells - 0 hour (AID 1224889). Further: nearly all actives have a fitted effect of over 50% in size. Further: potency means the concentration at half of the fitted maximal effect. Put shortly: as §4
The nature of experiment [13]: A CellTox Green Cytotoxicity Assay to monitor cytotoxicity in HepG2 cells - 8 hour (AID 1224890). Further: nearly all actives have a fitted effect of over 45% in size. Further: potency means the concentration at half of the fitted maximal effect. Put shortly: as §3
Experiment [14] in a line: qHTS assay to identify small molecule antagonists of the estrogen receptor alpha (ER-alpha) signaling pathway using the BG1 cell line in the presence of 0.1 nM 17-beta-estradiol - cell viability counter screen (AID 1259241). Further: nearly all actives have a fitted effect of over 40% in size. Further: potency means the concentration at half of the fitted maximal effect. In outline: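 Cells were plated and left 24 hr, compounds in DMSO were pinned in, 17beta-estradiol was added to 0.1 nM final, and after 22 hr CellTiter-Fluor reagent was added for 30 min before fluorescence was read.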

Experiment [15] in a line: qHTS assay to identify small molecule antagonists of the androgen receptor (AR) signaling pathway using the MDA cell line in the presence of 0.5 nM R1881 - cell viability counter screen (AID 1259242). Further: nearly all actives have a fitted effect of over 45% in size. Further: potency means the concentration at half of the fitted maximal effect. Put shortly: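 Human breast carcinoma MDA-kb2 cells, cultured without CO2, receive compounds alongside 0.5 nM (final) R1881 agonist. After 16 hr at 37C, viability is taken as live-cell protease signal.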

Experiment [16] can be described thus: A CellTox Green Cytotoxicity Assay to monitor cytotoxicity in HepG2 cells - 24 hour (AID 1224878). Further: nearly all actives have a fitted effect of over 45% in size. Further: potency means the concentration at half of the fitted maximal effect. In outline: as §3
The nature of experiment [17]: A CellTox Green Cytotoxicity Assay to monitor cytotoxicity in HepG2 cells - 40 hour (AID 1224879). Further: nearly all actives have a fitted effect of over 40% in size. Further: potency means the concentration at half of the fitted maximal effect. Put shortly: as §3
Experiment [18] can be described thus: A CellTox Green Cytotoxicity Assay to monitor cytotoxicity in HepG2 cells - 32 hour (AID 1224883). Further: nearly all actives have a fitted effect of over 50% in size. Further: potency means the concentration at half of the fitted maximal effect. In outline: as §3
The nature of experiment [19]: qHTS RealTime-Glo MT Cell Viability Assay in HEK293 cells - 8 hour (AID 1224887). Further: nearly all actives have a fitted effect of over 50% in size. Further: potency means the concentration at half of the fitted maximal effect. In outline:
as §1

Our source for the max response and Potency values is PubChem BioAssay (Tox21).

Values joined by “and” are separate entries in the source; they are usually repeats but may differ in a detail not shown here. Equal values may be shown once. Unmarked numbers belong to inactive results. Inconclusive results are not listed. Active and inactive are the calls of the source. The call rests on the fitted dose curve; in most records, active means well fitted curve in the direction sought with a large enough effect in the repeat runs; inconclusive means weak or mixed curves; inactive means no such curve, though single readings can be large; an effect the other way counts as inactive or inconclusive.
On the % scale 0 is the no-effect control and ±100 the full control effect.

For the compound `c1ccc(Nc2cccc3ccccc23)cc1`, the max response in [1] was -7.99%. For the same compound, the Potency result in experiment [2], in [3], in experiment [4], in experiment [5], in [6] and in [7] was “inactive” throughout. Moreover, the Potency entry in [8], in experiment [9], in [10], in experiment [11], in [12] and in experiment [13] was “inactive” each time. Also, the Potency result in [14] and in [15] was “inactive” in each case.

Turning to `CCCCCCCCCCCCOC(=O)c1cc(O)c(O)c(O)c1`, the Potency in experiment [1] was 3.45 µM (active) and 3.47 µM (active); in [2] it was 54.7 µM (active) and 49 µM (active); in [4] it was 54.7 µM (active) and 49 µM (active); in experiment [16], 48.8 µM (active) and 49 µM (active); in experiment [17] it was 48.8 µM (active) and 54.9 µM (active); in experiment [6], 48.8 µM (active) and 49 µM (active). Besides, the Potency is 48.8 µM (active) and 54.9 µM (active) in [18]; 54.7 µM (active) in [8]; 4.35 µM (active) and 3.89 µM (active) in experiment [10]; 7.73 µM (active) and 6.17 µM (active) in experiment [19]; 54.7 µM (active) and 43.6 µM (active) in [11]; 48.8 µM (active) and 21.9 µM (active) in experiment [13]. In addition, the Potency in experiment [15] is 60.9 µM (active). Moreover, the Potency entry in experiment [5], in experiment [7] and in experiment [12] was “inactive” in each case.

Consider `CN1[C@@H]2CC[C@@H]1CC(OC(=O)C(CO)c1ccccc1)C2` (stereo partly specified), for which the max response in experiment [1] was -6.75%. The Potency result in experiment [2], in experiment [3], in experiment [4], in experiment [5], in experiment [7] and in experiment [18] was “inactive” each time. The Potency entry in experiment [9], in experiment [10], in experiment [19], in experiment [11], in experiment [12] and in experiment [13] was “inactive” in each case. The Potency result in experiment [14] and in experiment [15] was “inactive” throughout.

As to `CN(C)c1ccc(N=NS(=O)(=O)O)cc1`, the max response in experiment [1] was -17.2%. Also, the Potency result in [2], in experiment [3], in experiment [4], in experiment [16], in experiment [17] and in experiment [5] was “inactive” each time. The Potency result in [6], in [7], in [18], in experiment [8], in [11] and in experiment [13] was “inactive” throughout. Further, the values for the Potency in experiment [19] and in experiment [15] were 34.5 µM (active) and 27.3 µM (active), respectively.

On to `O=C(O)CCCCCCC(=O)O`, for which the max response in [1] was 12.4%. Besides, the Potency entry in experiment [2], in [3], in [4], in [16], in experiment [17] and in experiment [5] was “inactive” in each case. The Potency result in experiment [6], in [7], in experiment [18], in experiment [9], in experiment [10] and in [19] was “inactive” in each case. Further, the Potency entry in experiment [11], in experiment [12], in experiment [13], in experiment [14] and in [15] was “inactive” in each case.

As to `CC1(C)C(=O)N(Br)C(=O)N1Br`, the max response in [1] was -1.21%. Moreover, the Potency result in experiment [2], in experiment [3], in experiment [4], in [16], in [17] and in [5] was “inactive” in each case. The Potency result in [6], in experiment [18], in experiment [10], in [19], in experiment [11] and in experiment [12] was “inactive” each time. The Potency result in [13], in experiment [14] and in experiment [15] was “inactive” throughout.

Regarding `CNC(=O)c1cc(Oc2ccc(NC(=O)Nc3ccc(Cl)c(C(F)(F)F)c3)cc2)ccn1`, the Potency in [1] was 3.01 µM (active); in experiment [10] it was 3.38 µM (active); in [19], 4.25 µM (active); in experiment [15], 26.6 µM (active). Further, the Potency result in experiment [2], in experiment [16], in experiment [5], in [6], in experiment [7] and in experiment [8] was “inactive” throughout. For the same compound, the Potency result in experiment [11], in [12] and in experiment [13] was “inactive” throughout.

As for `CC(=O)c1ccccc1N`, the Potency result in experiment [2], in experiment [3], in experiment [4], in experiment [16], in [17] and in experiment [5] was “inactive” each time. The Potency result in experiment [6], in [7], in [18], in [8], in [9] and in [11] was “inactive” each time. For the same compound, the Potency entry in [12], in experiment [13], in experiment [14] and in experiment [15] was “inactive” in each case.

As to `CCN(CC)c1ccc(N)cc1`, the Potency in experiment [1] is 17.8 µM (active); in experiment [17], 50.3 µM (active); in [9] it was 50.3 µM (active); in experiment [10], 22.5 µM (active); in experiment [19] it was 20 µM (active); in experiment [14], 17.7 µM (active). In experiment [15], the Potency was 17.7 µM (active). Moreover, the Potency entry in [2], in experiment [5], in [7], in experiment [11], in experiment [12] and in [13] was “inactive” each time.

As to `Cc1cc2c(C(C)C)c(O)c(O)c(C=O)c2c(O)c1-c1c(C)cc2c(C(C)C)c(O)c(O)c(C=O)c2c1O`, the Potency is 8.49 µM (active) in experiment [1]; 19 µM (active) in [2]; 21.3 µM (active) in experiment [4]; 21.3 µM (active) in [6]; 10.7 µM (active) in [10]; 16.9 µM (active) in experiment [11]. In addition, the Potency result in experiment [5], in [7], in [12], in [13] and in experiment [14] was “inactive” each time.

`CC(=O)OC(OC(C)=O)c1ccc([N+](=O)[O-])o1`: the Potency in experiment [1] was 44.4 µM (active); in [17], 49.8 µM (active); in [18], 55.9 µM (active); in experiment [10] it was 44.4 µM (active); in experiment [19], 39.6 µM (active); in experiment [14], 55.4 µM (active). For the same compound, the Potency result in experiment [5], in [7], in experiment [8], in experiment [12] and in [13] was “inactive” each time.

Consider `CCOC(=O)C1=C(C)NC(C)=C(C(=O)OCC)C1c1ccccc1/C=C/C(=O)OC(C)(C)C`, for which the Potency result in experiment [2], in experiment [3], in [16], in experiment [17], in experiment [6] and in [7] was “inactive” in each case. The Potency entry in experiment [18], in experiment [8], in experiment [10], in experiment [19], in experiment [11] and in experiment [13] was “inactive” throughout. Moreover, the Potency entry in [14] and in experiment [15] was “inactive” each time. In addition, the Potency in [5] was 3.79 µM (active); in experiment [12], 3.38 µM (active).

Turning to `CC(C)(C)c1cc(CCC(=O)NCCCCCCNC(=O)CCc2cc(C(C)(C)C)c(O)c(C(C)(C)C)c2)cc(C(C)(C)C)c1O`, the max response in [1] is -24.8%. For the same compound, the Potency result in [2], in experiment [16], in experiment [17], in experiment [5], in [6] and in experiment [7] was “inactive” in each case. In addition, the Potency entry in experiment [18], in experiment [8], in experiment [12], in experiment [13], in experiment [14] and in experiment [15] was “inactive” each time.

With `CC(O)C#CC(C)O` (stereo unspecified), the Potency entry in experiment [5], in experiment [7], in experiment [8], in experiment [19], in [11] and in [12] was “inactive” each time. Moreover, the Potency result in experiment [13], in experiment [14] and in experiment [15] was “inactive” in each case. The Potency in [6] is 54.4 µM (active).

On to `O=C1Nc2ccc(Cl)cc2[C@@](C#CC2CC2)(C(F)(F)F)O1`, for which the Potency in [1], in experiment [10] and in experiment [19] was 23.9 µM (active) throughout. Besides, the Potency result in [5], in [7], in experiment [12], in [14] and in [15] was “inactive” in each case.
